According to PubChem BioAssay (EPA / NIEHS):
The source made the active and inactive calls. Rule for the calls: active = hit-call score of the fitted dose curve at least 0.9, where 1 is the maximum; inactive = score below 0.9.

assay: BSK_3C_VCAM1: BioMAP Diversity Plus: 3C Assay for Vascular cell adhesion molecule 1 (VCAM1) Biomarker Activity (AID 2282999); details: BioMAP 3C HUVEC, VCAM1 ELISA, cytokine-stimulated; actives raise or lower the signal
Procedure: BSK_3C is a cell-based, multiplexed-readout assay that uses umbilical vein endothelium, a human vascular primary cell, with measurements taken at 24 hours after chemical dosing in a 96-well plate.BSK_3C_VCAM1 is an assay component measured in the BSK_3C assay. It measures VCAM-1 antibody related to regulation of gene expression using ELISA technology.Data from the assay component BSK_3C_VCAM1 was analyzed into 1 assay endpoint. This assay endpoint, BSK_3C_VCAM1, was analyzed with bidirectional fitting relative to DMSO as the negative control and baseline of activity. Using a type of binding reporter, gain or loss-of-signal activity can be used to understand changes in the signaling as they relate to the gene VCAM1. Furthermore, this assay endpoint can be referred to as a primary readout, because this assay has produced multiple assay endpoints where this one serves a signaling function. To generalize the intended target to other relatable targets, this assay endpoint is annotated to the cell adhesion molecules intended target family, where the subfamily is Immunoglobulin CAM.
The levels of cell surface (or secreted, indicated by the prefix "s") biomarker endpoints were measured by ELISA. Overt cytotoxicity to cells in confluent adherent cultures (all systems other than the BT system) was assessed by measuring total protein levels using sulforhodamine B (SRB) staining in parallel cultures at the time of biomarker measurements, indicated as SRB endpoints. For proliferation assays for adherent cell types, individual cell types are cultured at sub-confluence and relative cell numbers quantified by SRB staining at time points optimized for each system (48 h: 3C and CASM3C systems; 72 h: BT and HDF3CGF systems; 96 h: SAg system). SRB was performed by staining cells with 0.1% SRB after fixation with 10% TCA and reading wells at 560 nm.Viability and proliferation of PBMC (T cells) was quantified by Alamar Blue reduction for the SAg and BT systems. For PBMC viability (referred to as PBMC Cytotoxicity within the assay endpoint names), cells were plated (75,000/well in a 96-well plate) and then chemical samples added for 1 h before addition of activators, SEB and TSST-1 (20 ng/mL final concentration each). Cells were incubated for 90 h. Then, Alamar Blue (20 uL/well) (Invitrogen, Cat DAL1100) was added for 6 h, and the plates were read with a fluorescence microplate reader at 546/580 nm (excitation/emission). For PBMC proliferation, cells were plated and activated as above but incubated for only 16 h prior to addition of Alamar Blue. Plates were read after 6 h.

SMILES | AC50 | outcome
CCCCCOC(=O)c1ccccc1C(=O)OCCCCC | 20 µM (active) | –
O=P(OCCCl)(OCCCl)OCCCl | – | inactive
CC(C)(C)C(O)(CCc1ccc(Cl)cc1)Cn1cncn1 (stereo not given) | – | inactive
Nc1cc(Cl)cc(C(=O)O)c1Cl | – | inactive
CCC[CH2][Sn]([Cl])([CH2]CCC)[CH2]CCC | 0.148 µM (active) | –
Cc1cccc(N)c1N | 16 µM (active) | –
Nc1ccc(N=Nc2ccccc2)cc1 | – | inactive
ClC1=C(Cl)[C@]2(Cl)[C@H]3[C@H]([C@@H]4C=C[C@H]3C4)[C@@]1(Cl)C2(Cl)Cl | 28.7 µM (active) | –
COc1cc(C=O)cc2c1[C@H](COC(N)=O)[C@]1(OC(C)=O)ON2C[C@H]2[C@@H]1N2C(C)=O | 22.1 µM (active) | –
Clc1ccc(Cl)c(Cl)c1 | – | inactive
CC(C)N(Cc1ccccc1)C(=O)C(C)(C)C | – | inactive
CN(C)c1ccc(C(=O)c2ccc(N(C)C)cc2)cc1 | – | inactive
O=[N+]([O-])c1ccc(Oc2ccc(Cl)cc2Cl)cc1 | – | inactive
CCN(CC)N=O | – | inactive
C1=Cc2cccc3cccc1c23 | – | inactive
CCCCCCCCn1sccc1=O | 9.3 µM (active) | –
Oc1ccccc1Cl | – | inactive
CCCSC(=O)N(CCC)CCC | – | inactive
CCCCC(CC)COC(=O)c1ccc(C(=O)OCC(CC)CCCC)c(C(=O)OCC(CC)CCCC)c1 (stereo not given) | – | inactive
Clc1ccc(C(c2ccc(Cl)cc2)C(Cl)Cl)cc1 | 31.4 µM (active) | –

SMILES | AC50 | outcome
ClCCOCCCl | – | inactive
Clc1ccc(C(c2ccc(Cl)cc2)C(Cl)(Cl)Cl)cc1 | 27.5 µM (active) | –
CC(C)(C)OOC(C)(C)CCC(C)(C)OOC(C)(C)C | – | inactive
Cn1cc(-c2ccccc2)c(=O)c(-c2cccc(C(F)(F)F)c2)c1 | – | inactive
Cc1ccc(N=C=O)cc1N=C=O | – | inactive
N#CC(Br)Br | – | inactive
CCCCOC(=O)c1ccccc1C(=O)OCc1ccccc1 | – | inactive
c1ccc(C2CO2)cc1 (stereo not given) | – | inactive
CCCCCCCCOC(=O)c1ccc(C(=O)OCCCCCCCC)c(C(=O)OCCCCCCCC)c1 | – | inactive
Nc1ccc(Cl)cc1N | 4.34 µM (active) | –
O=C1CCCO1 | – | inactive
O=[N+]([O-])C(Br)(CO)CO | 31.1 µM (active) | –
CN(C)c1ccccc1 | – | inactive
OCCCl | – | inactive
COC(=O)Nc1nc2ccccc2[nH]1 | – | inactive
[As]#[In] | – | inactive
O=C(Nc1ccccc1)c1ccccc1I | – | inactive
Nc1ccc(Oc2ccc(N)cc2)cc1 | – | inactive
[O-][Cl+]O | – | inactive
O=C(O)C1C2CCC(O2)C1C(=O)O (stereo not given) | 21 µM (active) | –
